Pf growth 48h – P. falciparum growth inhibition at 48 hours (one generation); P. falciparum luciferase growth in erythrocytes, 48 h; 310,000 tested, 5.9% active; Potency, µM (series often up to 28.7 µM), hits mostly inhibitors
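In quantitative HTS format, infected erythrocytes bearing luciferase-reporter parasites were treated for a single generation at 37 C. Luminescence after adding detection reagent served as the growth measure.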
Pf growth 96h – P. falciparum growth inhibition at 96 hours; Potency, µM (titrated, usually from 28.7 µM), most hits filed as inhibitors; 320,000 tested, 6.9% active; P. falciparum luciferase reporter growth, 96 h; AID 504834
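Two parasite generations (96 h, 37 C, 5% CO2) of compound exposure in infected erythrocytes (0.05% parasitemia, 2% hematocrit). Luciferase-reporter P. falciparum; decreased luminescence indicates inhibited growth, aimed at apicoplast-acting delayed death.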
HCMV inh – inhibitors of human cytomegalovirus; HFF cells, HCMV-luciferase reporter, 72 h; hits give low values; activity change, negative = inhibition, % at 57.5 µM; 410,000 tested, 4.5% active; AID 1259415; in the data active means activity change below about -60%; inconclusive means no clear call, values can overlap the other calls; inactive means above about -39%
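Cell-based, HFFs, 1000 cells/well, 16 h 37C; cpds in DMSO + HCMV-luc, MOI 1 PFU/cell; 72 h 37C; OneGlo luminescence after 5 min RT; norm. to buffer vs Salinomycin 10uM.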
HCV inh – blocks hepatitis C virus; Huh7.5.1 HCVcc-Cre infection, luciferase reporter, 44 h; Potency, µM (series often up to 41.8 µM), hits mostly inhibitors; 340,000 tested, 3.4% active; AID 651820
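Compounds are dispensed onto cells plated 4 h earlier at 1,000 per well, with HCVcc-Cre virus (about 0.5 moi) added next. Following 44 h of culture, luminescent signal is measured for 15 sec after 15 min with substrate at room temperature.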
Large screens that a line does not name were inactive; ! = repeats disagree. A selection: hits, their analogues and other compounds. The true share with any hit is near 13%. Unless noted, the call rests on the fitted dose curve; in most records, active means well fitted inhibition curve with a large enough effect; inconclusive means small, poorly fitted or top-dose-only effect, or another doubt; inactive means no such curve, though single readings can be large or run the other way.

Cc1ccc(C)c(S(=O)(=O)c2cnc(SCC(=O)Nc3ccc(F)cc3F)[nH]c2=O)c1	none (no result: Pf growth 48h, Pf growth 96h, HCV inh)
CCCCc1nc2cc(C(=O)NCc3ccccn3)ccc2o1	Pf growth 96h 12µM
Cc1ccc(C)c(N2CCN(C(=O)CN3CCSc4ccccc43)CC2)c1	none (no result: Pf growth 48h, Pf growth 96h, HCV inh)
O=C1C(Cl)=C(N2CCCCC2)C(=O)C(Cl)=C1c1cnc(N2CCCCC2)s1	Pf growth 48h 10µM, HCV inh inconclusive (no result: HCMV inh)
CCC1(c2ccc(F)cc2)NC(=O)N(CC(=O)N2CCc3ccccc32)C1=O (configuration not stated)	Pf growth 48h 12µM, Pf growth 96h 10µM
NC(N)=N/N=C/c1ccc(Br)cc1	Pf growth 48h 12µM
Cc1[nH]c2ccc(C(=O)NCCCN3CCN(C)CC3)cc2c1C	Pf growth 96h 12µM
CCOC(=O)N1CCC(NC(=O)CCS(=O)(=O)c2ccc3c(c2)CCN3C(=O)CC)CC1	none
OC(CN1CCN(c2ccccn2)CC1)Cn1c2ccc(Cl)cc2c2cc(Cl)ccc21 (configuration not stated)	Pf growth 48h 1.7µM (no result: Pf growth 96h)
CCC1CN(CC(=O)NCc2cccc(Br)c2)c2ccccc2S1 (configuration not stated)	none (no result: Pf growth 48h, Pf growth 96h, HCV inh)
COc1ccc(C(C[N+](=O)[O-])c2c(-c3ccccc3)cc3ccccn23)cc1OC (configuration not stated)	Pf growth 48h inconclusive, Pf growth 96h inconclusive, HCMV inh inconclusive
C=C(C)CN(CC)Cc1c(C(=O)N(C)CCCC)nc2ccccn12	Pf growth 96h 9.3µM
CN1C2CCC1CC(OC(=O)c1cccc(O)c1)C2 (configuration not stated)	none (no result: Pf growth 48h, Pf growth 96h)
CCCOc1ccc(-c2nc3ccc(Br)cc3c(=O)o2)cc1	none (no result: Pf growth 48h, Pf growth 96h, HCV inh)
CCOC(=O)c1c(/N=C/c2cc([N+](=O)[O-])ccc2O)sc(C)c1C	Pf growth 48h inconclusive, Pf growth 96h 9.3µM
C=CCn1c(N)c(C(=O)OCCC)c2nc3ccccc3nc21	Pf growth 96h inconclusive, HCV inh inconclusive
NC1=NC(=Nc2ccccc2)c2ccccc21	Pf growth 96h inconclusive
CN(C)/C=N/c1ncc(C(=O)c2ccc(Cl)cc2)s1	none
O=C(NCCc1ccccc1)c1ccc2c(c1)N(Cc1c(F)cccc1Cl)C(=O)CS2	none (no result: Pf growth 48h, Pf growth 96h, HCV inh)
COC(=O)c1[nH]c2cc(OC)ccc2c1NC(=O)CCN1CCN(c2cccc(C)c2C)CC1	Pf growth 48h 2.6µM, HCV inh 6.3µM
Cc1cc2nc(-c3ccc(SCc4ccc(C#N)cc4)nc3)[nH]c2cc1C	Pf growth 48h inconclusive, Pf growth 96h 7.4µM, HCMV inh inconclusive, HCV inh 11µM
O=C(CCC1CCCCC1)Nc1ccccc1O	none (no result: Pf growth 96h)
Cc1ccn2cc(C(=O)Nc3nnc(C)s3)nc2c1	Pf growth 96h 4.1µM
O=C(CCS(=O)(=O)c1ccc(Br)cc1)N1CCN(c2ccc(F)cc2)CC1	HCMV inh -65
Cc1ccc(NC(=O)CCCN2C(=O)COc3ccc(C)cc32)c(Cl)c1	none (no result: Pf growth 48h, Pf growth 96h, HCV inh)
C#CCOCCOCCOCCNc1nc(N2CCN(C(=O)CCCCCCCCCCNC(=O)[C@H]([C@@H](C)CC)n3cc(CCCCN=C(N)N)nn3)CC2)nc(N2CCN(C(=O)CCCCCCCCCCNC(=O)[C@@H]([C@H](C)O)n3cc(C)nn3)CC2)n1	Pf growth 48h 1.9µM, Pf growth 96h inconclusive, HCV inh inconclusive (no result: HCMV inh)
Cc1ccccc1CNC(=O)c1ccc(NC(=O)c2nsc3ccccc23)cc1	none (no result: Pf growth 48h, Pf growth 96h, HCV inh)
COc1ccc(N(CC(=O)Nc2cccc(N(C)S(C)(=O)=O)c2)S(=O)(=O)c2ccc(C)cc2)cc1	Pf growth 48h inconclusive, Pf growth 96h inconclusive, HCV inh inconclusive
Cc1ccnc(NC(=O)CCC(=O)N(CC(=O)NCc2ccc(F)cc2)c2cccc(F)c2)c1	none
O=C(NCC(c1cccnc1)N1CCN(c2ccc(F)cc2)CC1)Oc1ccccc1 (configuration not stated)	Pf growth 48h 8.28µM, Pf growth 96h inconclusive
O=C(Nc1ccc(SC(F)F)cc1)c1cc(-c2ccc3c(c2)OCCO3)on1	HCMV inh -66.4 (no result: Pf growth 48h, Pf growth 96h, HCV inh)
CCCc1ccc(OCC(=O)Nc2cc(S(=O)(=O)CC)ccc2O)cc1	Pf growth 96h 12µM
Cc1sc2ncn(CC(=O)N3CCN(c4ccc(F)cc4)CC3)c(=O)c2c1S(=O)(=O)N1CCCCC1	none (no result: Pf growth 48h, Pf growth 96h, HCV inh)
O=C(Nc1ccccc1)c1ccc(Cl)c(S(=O)(=O)Nc2ccccc2)c1	none (no result: Pf growth 48h, Pf growth 96h, HCV inh)
Cc1cc(C)nc(SCC(=O)N/N=C/c2cccn2-c2cccc(C(F)(F)F)c2)n1	Pf growth 48h 9.3µM, Pf growth 96h 13µM
CCC(=O)N1CCc2cc(S(=O)(=O)CCC(=O)N3CCc4ccccc4C3)ccc21	Pf growth 96h 12µM (no result: HCMV inh)
CCCn1c(SCC#N)nc2c(c1=O)C1(CCCC1)Cc1ccccc1-2	Pf growth 96h 4.7µM
N#CC1=C(N)Oc2c(ccc3ccccc23)C1c1cccs1 (configuration not stated)	Pf growth 96h 8.3µM, HCV inh inconclusive (no result: Pf growth 48h, HCMV inh)
CN(CC(=O)Nc1ccccc1C(F)(F)F)C(=O)COc1ccccc1Cc1ccccc1	Pf growth 48h inconclusive, Pf growth 96h inconclusive
CCCc1c(C)c2cc(C)ccc2[nH]c1=O	Pf growth 96h 9.3µM
COc1ccc(-c2csc3ncnc(N4CCN(c5ccccc5OC)CC4)c23)cc1	Pf growth 48h 5.9µM, Pf growth 96h inconclusive, HCV inh 11µM
O=C(CN1C(=O)NC2(CCCC2)C1=O)N1CCN(S(=O)(=O)c2ccccc2)CC1	none
COc1ccc(C(CCNCc2ccc(OC(C)C)cc2)c2ccccc2OC)cc1 (configuration not stated)	Pf growth 48h 12µM, Pf growth 96h 12µM, HCMV inh -70, HCV inh inconclusive
COc1cc2c(c(OC)c1O)-c1ccc(OC)c(=O)cc1C(NC(=O)C(F)(F)F)CC2 (configuration not stated)	HCMV inh -90.3 (no result: Pf growth 48h, Pf growth 96h)
COc1cc2c(cc1NC(=O)c1cccnc1)oc1ccccc12	HCV inh 3.2µM (no result: Pf growth 48h)
COC(=O)c1ccc(N2CCN(C)CC2)c(NC(=O)c2sc3ccccc3c2Cl)c1	HCMV inh -98.4, HCV inh inconclusive (no result: Pf growth 48h, Pf growth 96h)
O=C1CCC(=O)N1CN(C(=O)c1ccco1)c1ccc(Cl)c(Cl)c1	Pf growth 96h 10µM
Cc1ccc2c(c1)c1n[nH]c(=S)nc1n2CCc1ccccc1	Pf growth 48h inconclusive, HCMV inh -92.7
CCOC(=O)c1cc(NC(=O)C2C3CCC(O3)C2C(=O)O)cc(C(=O)OCC)c1 (configuration not stated)	Pf growth 48h inconclusive, Pf growth 96h inconclusive (no result: HCV inh)
COCCNC(=O)c1ccccc1NC(=O)c1nsc2ccccc12	none (no result: Pf growth 48h, Pf growth 96h, HCV inh)
